The text below walks through data of PubChem BioAssay AID1259343 (VanderVen Lab, College of Veterinary Medicine, Cornell …, 2017).

The inhibition is the relative decrease from the control value, in per cent.

Among all 6,200 compounds or so, about 2,900 (47%) were called active. So high a share suggests a set chosen from earlier hits. The list shows a part of the results. Unmarked numbers belong to inactive results. No stated cut-off is given here; in the data, active means inhibition above about 50%; inactive means the rest.

The assay in a line: Mycobacterium tuberculosis growth inhibition, primary screen (AID 1259343). The following applies: inhibition: at 10 µM, active compounds read high; outcome: 10 uM.
In the case of `FC(F)(F)c1cccc(Cc2noc(CN3CCC(OCc4ccccn4)CC3)n2)c1`, the inhibition was 32%. With `CCOC(=O)/C=C/c1c([N+](=O)[O-])sc(Br)c1Br`, the inhibition is 103% (active). Then `CCOc1cc(C(=O)Nc2cc(C)nn2-c2nc(C)c(CC)c(=O)[nH]2)cc(OCC)c1OCC`, with -22.4%. The result for `COC(=O)c1cnc(NC(=O)c2cc(F)cc(Br)c2)s1` reads 19.9%. Consider `CCCCc1ccc(NC(=O)CNc2ccccc2C(C)=O)cc1`, for which the inhibition is 90.7% (active). The result for `COc1cccc(F)c1OCc1nc(CC2CC2)no1` reads -44.2%; that for `CSc1ccc(NC(=O)CN(C)Cc2ccc3c(c2)OCO3)cc1`, 72.3% (active); that for `OCC#CCSc1nnc(-c2cccc(Br)c2)o1`, -10.9%.

In the case of `Cc1cc(C)c2c(=O)[nH]c(SCc3nnc(-c4ccc(Cl)cc4)o3)nc2n1`, the inhibition is -6.74%. `O=C(Nc1ccc(-c2ccco2)cc1)C1CCCN(C(=O)CCc2cnccn2)C1` (stereo not given): the inhibition is -19.9%. Then `O=C(CCn1cncn1)Nc1ccc2c(c1)CCC2`, with 87.1% (active). As for `O=C(NNS(=O)(=O)c1ccc2c(c1)OCCO2)c1cc2c(s1)CCCCC2`, the inhibition is 20.9%. For `O=C(CCl)N1CCN(Cc2c(F)cccc2Cl)CC1`, the inhibition was 66.2% (active).

Take `Cc1nc2cc(OCc3cc(C(=O)N4CCN(C)C(c5ccccc5)C4)no3)ccc2s1` (stereo not given): the inhibition is 10.6%. The result for `O=C(NCC12CC3CC(CC(C3)C1)C2)c1ccccc1` reads 25.9%.

For the compound `O=S(=O)(Nc1nc2ccccc2nc1Cl)c1cccc(C(F)(F)F)c1`, the inhibition was 38.5%. Regarding `CCOc1ccc(C(=O)Nc2cc(C)nn2-c2nc(C)c(CC)c(=O)[nH]2)cc1OCC`, the inhibition is -21.9%. For the compound `S=c1nc[nH]c2nc[nH]c12`, the inhibition was 49.3%. The result for `COc1cccc(-c2cc(CC(=O)N3c4ccccc4CC3C)no2)c1` (stereo not given) reads 38.3%; that for `NC(=S)NN=Cc1ccc(-c2nc3ccccc3s2)o1`, 67.3% (active); that for `CC(NC(=O)COc1ccc2cc(Br)ccc2c1)c1ccc(F)cc1` (stereo not given), -32.3%. The result for `Brc1ccc(Cc2nnnn2CCn2cccn2)cc1` reads 25.9%; that for `Cc1oc(-c2ccc3ccccc3c2)nc1CN1CCN(C(=O)c2ccco2)CC1`, 78.8% (active); that for `CN(CC1=CC[C@H]2C[C@@H]1C2(C)C)Cc1nnc(-c2ccccc2)o1`, 39%.

On to `Brc1ccccc1-c1nnc(CSc2nnnn2C2CC2)o1`, for which the inhibition was 28.9%. As to `S=c1[nH]nc(SCC#Cc2ccccc2)s1`, the inhibition is 47.6%.

For the compound `Cc1nc(-c2ccc(CCNC(=O)c3cc(F)cc(F)c3)s2)cs1`, the inhibition is 35.7%.

`Clc1ccc(Cn2ccnc2CNc2ccccc2)c(Cl)c1`: the inhibition is 28.2%. On to `O=C(Cc1csc(COc2ccc(Cl)cc2)n1)NC12CC3CC(CC(C3)C1)C2`, for which the inhibition is 49.5%. The result for `CCOC(=O)c1ccc(NC(=O)N2CCN(C(=O)c3cc4ccoc4n3Cc3cccc(OC)c3)CC2C)cc1` (stereo not given) reads 85.9% (active). The result for `Cc1nc(Cc2nnc(SCC(=O)c3ccc(Cl)s3)o2)cs1` reads 9.62%; that for `O=C(Cc1ccccc1)N1CCC(Cc2ccc(-c3ccccc3)cc2)CC1`, 72.6% (active). With `COc1cc(NC(=O)CN2CCC(n3ccnc3)C2)ccc1Cl` (stereo not given), the inhibition was 85.6% (active). Take `OC(c1cc(F)cc(Cl)c1)c1ncc(-c2ccc(Cl)cc2)[nH]1` (stereo not given): the inhibition was 86.1% (active). On to `O=c1c2c3nc4ccccc4nc3n(C3CCCC3)c2ncn1Cc1ccco1`, for which the inhibition was -15.8%. Regarding `Cc1cccc(-c2ccc(NC(=O)C3CCN(C(=O)c4ccncc4)CC3)cc2)c1`, the inhibition result is “inactive”.

For the compound `Cc1ncsc1CCOC(=O)CC12CC3CC(CC(C3)C1)C2`, the inhibition was 103% (active). Regarding `COc1ccc(OCCCOc2ccc([N+](=O)[O-])cc2Cl)cc1`, the inhibition was 37.7%. On to `Cn1c(CCC(=O)Nc2ccc(F)cc2F)nc(=O)c2ccccc21`, for which the inhibition was 72.3% (active). Consider `O=S(=O)(CCCOc1ccc2c(c1)OCO2)N1CCCCC1`, for which the inhibition is 88.8% (active). With `COc1cccc(-c2ccc(NC(=O)C3CCCN(C(=O)c4ccoc4)C3)cc2)c1` (stereo not given), the inhibition result is “inactive”. Then `Oc1ccc(C=Nc2ccc3oc4ccccc4c3c2)c(O)c1O`, with 95% (active); and `COc1cc(C)ccc1S(=O)(=O)NC(=O)C1(C)CCN1C(=O)Cc1ccc(Cl)cc1Cl` (stereo not given), with 47.9%.

For the compound `OC(c1ccccc1)C1CCN(c2cncc(Cl)n2)CC1` (stereo not given), the inhibition was 44.6%. The result for `COc1cccc(-c2ccccc2NC(=O)C2CCN(Cc3cccc(C)n3)CC2)c1` reads 99.6% (active); that for `CCOc1ccc2nc(CN3CCN(CC=C(C)C)C(CCO)C3)ccc2c1` (stereo not given), “inactive”; that for `Cc1cc(=O)[nH]c(-n2nc(C)cc2NC(=O)C2CC2)n1`, 100% (active). The result for `N#CC(c1ccc(Cl)cc1Cl)c1cnnc2ccccc12` (stereo not given) reads -8.73%.

Turning to `COc1cccc(C=CC(=O)c2ccc(N3CCCC3=O)cc2)c1OC`, the inhibition was 40%. Then `CC(=O)c1ccc(OC(=O)COc2ccc(Oc3ccc(C)cc3)cc2)cc1`, with 88.7% (active). The result for `c1ccc(OCc2noc(CN3CCN(c4ccccn4)CC3)n2)cc1` reads 43%; that for `NC(=O)C1CN(C2CCCCc3ccccc32)CCO1` (stereo not given), 49.4%.

With `O=C1C(=Cc2ccc(OC(F)F)cc2OC(F)F)Oc2cc(O)ccc21`, the inhibition is 56.9% (active). The result for `CCc1nc(C)c(C(=O)Nc2ccc(CCC(F)(F)F)cc2)s1` reads 66.2% (active); that for `C#CCN(CC=C)Cc1nc(-c2ccc(Cl)cc2)oc1C`, 14.8%. Then `O=C1N=C2OC=C(C(=O)Nc3ccc(-n4cccn4)cc3)N2CCN1`, with 60.6% (active); and `CCc1cc(=O)[nH]c(-n2nc(C)cc2NC(=O)c2ccccc2SC)n1`, with 99.7% (active); and `Cc1ccc2c(Cl)cc(Cl)c(O)c2n1`, with 47.9%.

For the compound `O=C1c2sc3nnc(-c4ccccc4)c(=O)n3c2C(=O)N1c1cccc(Cl)c1Cl`, the inhibition was 90.4% (active). Then `NC(=S)NN=Cc1c[nH]c2ccccc12`, with “inactive”.

In the case of `CCc1cc(=O)[nH]c(-n2nc(C)cc2NC(=O)c2ccc3ccccc3c2)n1`, the inhibition was 101% (active). As for `Cc1ccc(C)c2[nH]c(=O)c(CCNC(=S)NCCc3ccccc3)cc12`, the inhibition was 51.5% (active). The result for `O=C(Nc1cccc(-c2cccc(Cl)c2)c1)C1CCN(C(=O)CCn2cnnn2)CC1` reads 90.2% (active); that for `COCCN(CC(=O)N(Cc1ccc(F)cc1)Cc1ccco1)C(=O)N(C)C`, 22.5%.

On to `CCOc1ccc(OCCCCOc2ccccc2[N+](=O)[O-])cc1`, for which the inhibition is 83.2% (active). As for `Cc1nc(-c2cccs2)cc([C@H]2CN3CC[C@H]2C[C@@H]3CNC(=O)Nc2cccc(C(F)(F)F)c2)n1`, the inhibition is 53.2% (active). Take `CCC1CCc2sc(C(=O)O)cc2C1` (stereo not given): the inhibition is 85.9% (active). `CC(C)(C)OC(=O)NNC(=O)C=Cc1ccco1`: the inhibition was -8.19%. As to `COc1ccc(-c2c(NC(=O)c3ccco3)oc3c(C)cccc3c2=O)cc1`, the inhibition was 19.2%. With `CN(Cc1cnc2ccccn12)C(=O)c1cc(COc2cncc(Cl)c2)on1`, the inhibition was 62.9% (active).

For the compound `N#CC(C#N)=Cc1ccc(-c2ccc(F)cc2)o1`, the inhibition was -20.9%. As to `O=S(=O)(c1ccc(Cl)s1)N1CCCc2cccc(O)c21`, the inhibition was 43.4%. The result for `O=c1[nH]c(CN2CCN(c3cc(=O)n4ccccc4n3)CC2)nc2ccccc12` reads 68.5% (active).

Turning to `CN(C)S(=O)(=O)Oc1ccc(C(=O)c2ccccc2)cc1`, the inhibition is 51.1% (active). Then `CN(Cc1cccc2cnccc12)S(=O)(=O)NCc1ccccc1`, with 20.2%.

In the case of `COCC(=O)N1CCC(C(=O)Nc2ccc(Oc3ccccc3F)cc2)CC1`, the inhibition result was “inactive”. The result for `CCOc1ccc(NC(=O)c2cn(-c3cc(N4CCOCC4)ncn3)cn2)cc1` reads 74.7% (active); that for `Cc1ccccc1C1CCCN(C(=O)c2cc(COc3cccc4cnccc34)on2)C1` (stereo not given), 46.4%; that for `N#Cc1cccc(S(=O)(=O)Oc2ccc(F)c(F)c2)c1`, 100% (active). In the case of `Cc1c2ccccc2[nH]c2c1oc1cc(=O)ccc12`, the inhibition was 97.4% (active). With `O=C(c1ccc(C(F)(F)F)c(F)c1)N1CCC(Cc2ccc(-n3cccc3)cc2)CC1`, the inhibition was 63.9% (active).

As for `CC(NC(=O)CC1C=CCC1)c1ccc(C(F)(F)F)cc1` (stereo not given), the inhibition was 12.8%. Take `COc1cc(C=Cc2ccc3ccccc3n2)cc(Br)c1O`: the inhibition was 73.5% (active).

In the case of `Cc1csc2nc(O)c(C(=O)NCCc3ccccc3)c(=O)n12`, the inhibition is 82.8% (active).

Take `O=C1c2ccccc2-c2nc3nonc3nc21`: the inhibition was 103% (active). The result for `OC(c1cc(F)cc(Cl)c1)c1ncc(-c2ccc3ccccc3c2)[nH]1` (stereo not given) reads 73.4% (active); that for `O=C(CS(=O)CCOc1cccc(Br)c1)NCC1CCCCC1` (stereo not given), 12.5%. The result for `CCCC(=O)Oc1c(S(=O)(=O)c2ccc([N+](=O)[O-])cc2)c(C)nn1-c1ccccc1` reads 28.6%; that for `COc1cc2c(cc1NC(=O)CC(C)=NNC=O)oc1ccccc12`, 95.5% (active).

On to `CC(NC(=O)COc1ccccc1F)C1CC2CCC1C2` (stereo not given), for which the inhibition is 95.6% (active). Then `Cc1ccc(NS(=O)(=O)N2CCCCC2)cc1Cl`, with 23.6%; and `CC(C)NC(=S)NN=Cc1c(F)c(F)c(F)c(F)c1F`, with 82.9% (active). Then `Nc1ncc(Cc2ccc(F)c(Cl)c2)s1`, with -17.6%; and `C(=C\c1cccc(N2CCNCC2)c1)/c1ccccc1`, with 90.8% (active).

With `CC(=O)C1=C(C(F)(F)F)N(C)C(=S)N(C)C1c1ccccc1` (stereo not given), the inhibition was 70% (active). `COc1cncc(-c2ccc(NC(C)=O)cc2)c1`: the inhibition was 85% (active).

Take `COc1ccc2c(c1)CCCN2Cc1ccc(C(N)=O)cc1`: the inhibition is 20.6%.

For the compound `N#Cc1ccc(OCC(O)Cn2nnc(-c3ccc(Cl)cc3)n2)cc1` (stereo not given), the inhibition is 49.3%. With `CCCCCC(=O)NN=Cc1ccc([N+](=O)[O-])cc1`, the inhibition was 100% (active). The result for `Cc1cc(Br)ccc1NC(=O)c1ccc([N+](=O)[O-])o1` reads 38.1%.
